For 32 compounds, outcome results are on record in PubChem BioAssay AID2252 (Southern Research Specialized Biocontainment Screening …, 2010).

Among all 2,300 compounds or so, about 1,500 (65%) were called active. How the calls were made is not given here. The set was probably picked from earlier hits. Not all results are given here.

A short description of this assay: PubChem AID 2252. Particulars: THP-1 viability, CellTiter-Glo luminescence, 72 h; min viability: minimum viability across concentrations, concentration not given here; series mostly up to 50 µM. For orientation: ATP-based viability assays read luminescence as a measure of living cells.
On to `COCCn1nnnc1C(c1cccc(OC)c1OC)N1CCN(C2CCCCC2)CC1` (configuration not stated), for which the call was inactive.

In the case of `O=C(O)C1CCCCC1C(=O)NCCc1ccncc1` (configuration not stated), the result was inactive.

As for `O=C(Nc1nccs1)c1ccc(Cl)cc1[N+](=O)[O-]`, the call was inactive.

As to `Cc1ccc2c(c1)C1CN(C)CCC1N2C(=O)COc1ccccc1F` (configuration not stated), the call was inactive.

Turning to `CCc1nc(C)ccc1OCC(=O)NCCCN(C)C`, the outcome was inactive.

Regarding `CN1C(=O)NC(c2cccc(O)c2)C(C(=O)c2cccs2)C1(O)C(F)(F)F` (configuration not stated), the call was inactive.

Consider `Cc1cccc(N2C(=O)CS/C2=N\NC(=O)c2ccc(Br)cc2)c1C`, for which the result was inactive.

On to `N#Cc1nc(Cc2cccc3ccccc23)oc1NCCCN1CCOCC1`, for which the compound was called inactive.

As for `Cc1ccc(/C=N/NC(=O)Cc2cccn2C)cc1`, the call was inactive.

As to `O=C(Cc1ccccc1)NCC(=O)Nc1cccc(Cl)c1`, the call was inactive.

Regarding `CC(=O)c1ccc(NC(=O)CN2CCCCCC2)cc1`, the compound was classed as inactive.

`CSC(=Nc1ccc(Cl)cc1)N[n+]1ccccc1`: the outcome was inactive.

On to `CC(=O)Nc1ccc(S(=O)(=O)Nc2nc3ccccc3nc2Nc2cccc(S(N)(=O)=O)c2)cc1`, for which the result was inactive.

In the case of `COCCNC(=O)c1cccc(OC2CCN(Cc3ccccc3C)CC2)c1`, the outcome was inactive.

Regarding `Cc1ccc(C(=O)N/N=C\c2sccc2C)cn1`, the compound was classed as inactive.

Consider `CN(C)CCCOC(=O)c1sc2ccccc2c1Cl`, for which the result was inactive.

In the case of `COc1c2ccccc2nc2ccccc12`, the compound was called inactive.

For the compound `CCn1cc(C(=O)O)c(=O)c2cc(F)c(N3CCN(C(=S)NC(=O)c4ccc(Br)cc4)CC3)cc21`, the compound was called inactive.

Regarding `O=C(NCc1ccccc1)N[C@@H](Cc1c[nH]c2ccccc12)C(=O)O`, the call was inactive.

For `CCn1cc(C(=O)NCCO)c(=O)c2cc(F)c(N3CCN(C)CC3)cc21`, the outcome was inactive.

Take `CCn1nnnc1NCc1cccc(Cl)c1`: the call was inactive.

With `O=C(O)c1cn(-c2ccc(F)cc2)c2cc(Cl)c(F)cc2c1=O`, the compound was called inactive.

In the case of `COc1cccc(NC(=O)CSc2nncn2-c2ccccn2)c1`, the compound was classed as inactive.

As to `O=C(NC1CC1)C1CCN(C2CCN(C(=O)Cc3ccc(F)cc3)CC2)CC1`, the result was inactive.

On to `O=C(NC(CO)C(O)c1ccc([N+](=O)[O-])cc1)C(Cl)Cl` (configuration not stated), for which the outcome was inactive.

Turning to `CN1CCCN(S(=O)(=O)c2ccc3ccccc3c2)CC1`, the outcome was inactive.

With `NS(=O)(=O)OCCCc1ccc(C(F)(F)F)cc1`, the outcome was inactive.

Turning to `N#CCC(=O)N/N=C/c1ccccc1Cl`, the compound was classed as inactive.

Turning to `COc1ccc(-c2nc3ccc(C(=O)NCC(OC)OC)cc3nc2-c2ccc(OC)cc2)cc1`, the call was inactive.

As for `Cc1cc(C)c(S(=O)(=O)Nc2ccccc2C(=O)OCC(=O)NCc2ccccc2)c(C)c1`, the outcome was inactive.

Take `CCOC(=O)c1cccc(NC(=O)c2cccs2)c1`: the call was inactive.

On to `Cc1ccc(NC(=O)c2cc(NC(=O)CCCC(=O)O)ccc2Cl)cc1Cl`, for which the compound was classed as inactive.
